Out of some 5,500 compounds screened, about 2,000 (36%) were called active. Not shown: some 18% with an inconclusive outcome. No stated cut-off is given here; in the data, active means normalized growth mostly below about 0.91 (no sharp cut-off); inconclusive means no clear call, values can overlap the other calls; inactive means mostly above about 0.92. The list shows a part of the results.
Assay: chemical genetic growth profiling, strain panel (AID 1159580);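 further: tested at 20 µM; growth read once vehicle control cultures reached saturation at 30 °C; 1 = growth at the plate median or of vehicle wells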
Conditions: growth OD

Measured: normalized growth

Oc1cc(O)c2c(c1)O[C@H](c1ccc(O)c(O)c1)[C@@H](O)C2
inactive: S. cerevisiae deletion strains, locus YJR066W, strain TOR1, stronger effect = lower value 0.927 | S. cerevisiae deletion strains, locus YJR075W, strain HOC1, stronger effect = lower value 1 | S. cerevisiae deletion strains, locus YKL009W, strain mrt4, stronger effect = lower value 0.991 | S. cerevisiae deletion strains, locus YKL068W, stronger effect = lower value 0.977 | S. cerevisiae deletion strains, locus YKL085W, strain MDH1 (second series), stronger effect = lower value 0.981 | S. cerevisiae deletion strains, locus YKL085W, strain MDH1, stronger effect = lower value 0.981 | S. cerevisiae deletion strains, locus YKL160W, strain elf1, stronger effect = lower value 1.02 | S. cerevisiae deletion strains, locus YKR001C, strain vps1, stronger effect = lower value 1.03 | S. cerevisiae deletion strains, locus YKR026C, strain gcn3, stronger effect = lower value 0.973 | S. cerevisiae deletion strains, locus YKR091W, strain srl3, stronger effect = lower value 1.01 | S. cerevisiae deletion strains, locus YLL001W, strain dnm1, stronger effect = lower value 1.01 | S. cerevisiae deletion strains, locus YLL026W, stronger effect = lower value 1 | S. cerevisiae deletion strains, locus YLL041C, strain sdh2, stronger effect = lower value 1.01 | S. cerevisiae deletion strains, locus YLR027C, strain aat2, stronger effect = lower value 1.02 | S. cerevisiae deletion strains, locus YLR039C, strain RIC1, stronger effect = lower value 0.919 | S. cerevisiae deletion strains, locus YLR058C, strain SHM2, stronger effect = lower value 0.973 | S. cerevisiae deletion strains, locus YLR102C, strain apc9, stronger effect = lower value 0.985 | S. cerevisiae deletion strains, locus YLR113W, strain HOG1, stronger effect = lower value 0.987 | S. cerevisiae deletion strains, locus YLR221C, strain rsa3, stronger effect = lower value 1.02 | S. cerevisiae deletion strains, locus YLR258W, strain gsy2, stronger effect = lower value 1 | S. cerevisiae deletion strains, locus YLR262C, strain YPT6 (second series), stronger effect = lower value 1.02 | S. cerevisiae deletion strains, locus YLR262C, strain YPT6, stronger effect = lower value 0.945 | S. cerevisiae deletion strains, locus YLR268W, strain sec22, stronger effect = lower value 1.02 | S. cerevisiae deletion strains, locus YLR320W, strain mms22, stronger effect = lower value 1.01 | S. cerevisiae deletion strains, locus YLR330W, strain CHS5, stronger effect = lower value 1 | S. cerevisiae deletion strains, locus YLR342W, strain FKS1 (second series), stronger effect = lower value 1.02 | S. cerevisiae deletion strains, locus YLR342W, strain FKS1, stronger effect = lower value 1.01 | S. cerevisiae deletion strains, locus YLR357W, strain rsc2, stronger effect = lower value 0.987 | S. cerevisiae deletion strains, locus YLR370C, strain arc18, stronger effect = lower value 1.01 | S. cerevisiae deletion strains, locus YLR371W, strain rom2, stronger effect = lower value 1.01 | S. cerevisiae deletion strains, locus YLR384C, strain iki3, stronger effect = lower value 0.997 | S. cerevisiae deletion strains, locus YLR418C, strain cdc73, stronger effect = lower value 0.965 | S. cerevisiae deletion strains, locus YML016C, strain PPZ1, stronger effect = lower value 0.999 | S. cerevisiae deletion strains, locus YML032C, strain rad52, stronger effect = lower value 0.947 | S. cerevisiae deletion strains, locus YML120C, strain ndi1, stronger effect = lower value 1.01 | S. cerevisiae deletion strains, locus YML124C, strain tub3, stronger effect = lower value 0.985 | S. cerevisiae deletion strains, locus YMR058W, strain fet3, stronger effect = lower value 1.02 | S. cerevisiae deletion strains, locus YMR078C, strain ctf18, stronger effect = lower value 0.984 | S. cerevisiae deletion strains, locus YMR125W, strain sto1, stronger effect = lower value 1.01 | S. cerevisiae deletion strains, locus YMR129W, stronger effect = lower value 1.02 | S. cerevisiae deletion strains, locus YMR205C, strain PFK2, stronger effect = lower value 1 | S. cerevisiae deletion strains, locus YMR223W, strain ubp8, stronger effect = lower value 0.972 | S. cerevisiae deletion strains, locus YMR231W, strain pep5, stronger effect = lower value 1 | S. cerevisiae deletion strains, locus YMR263W, strain SAP30, stronger effect = lower value 0.993 | S. cerevisiae deletion strains, locus YMR307W, strain GAS1, stronger effect = lower value 1.01 | S. cerevisiae deletion strains, locus YNL067W, strain RPL9B, stronger effect = lower value 0.983 | S. cerevisiae deletion strains, locus YNL071W, strain lat1, stronger effect = lower value 1.02 | S. cerevisiae deletion strains, locus YNL128W, strain TEP1, stronger effect = lower value 0.97 | S. cerevisiae deletion strains, locus YNL183C, strain NPR1, stronger effect = lower value 0.95 | S. cerevisiae deletion strains, locus YNL209W, strain ssb2, stronger effect = lower value 1.01 | S. cerevisiae deletion strains, locus YNL233W, strain BNI4, stronger effect = lower value 0.993 | S. cerevisiae deletion strains, locus YNL248C, strain rpa49, stronger effect = lower value 1.03 | S. cerevisiae deletion strains, locus YNL250W, strain rad50, stronger effect = lower value 0.981 | S. cerevisiae deletion strains, locus YNL271C, strain bni1, stronger effect = lower value 0.988 | S. cerevisiae deletion strains, locus YNL298W, strain CLA4, stronger effect = lower value 0.969 | S. cerevisiae deletion strains, locus YNL307C, strain MCK1, stronger effect = lower value 0.989 | S. cerevisiae deletion strains, locus YNL322C, strain KRE1 (second series), stronger effect = lower value 1.01 | S. cerevisiae deletion strains, locus YNL322C, strain KRE1, stronger effect = lower value 0.99 | S. cerevisiae deletion strains, locus YNR049C, strain mso1, stronger effect = lower value 1 | S. cerevisiae deletion strains, locus YNR052C, strain pop2, stronger effect = lower value 0.995 | S. cerevisiae deletion strains, locus YOL012C, strain htz1 1.07 | S. cerevisiae deletion strains, locus YOL147C, strain pex11, stronger effect = lower value 0.979 | S. cerevisiae deletion strains, locus YOR001W, strain rrp6, stronger effect = lower value 1.02 | S. cerevisiae deletion strains, locus YOR061W, strain CKA2, stronger effect = lower value 0.97 | S. cerevisiae deletion strains, locus YOR069W, strain VPS5, stronger effect = lower value 0.994 | S. cerevisiae deletion strains, locus YOR070C, strain gyp1, stronger effect = lower value 0.996 | S. cerevisiae deletion strains, locus YOR080W, strain dia2, stronger effect = lower value 1 | S. cerevisiae deletion strains, locus YOR083W, strain WHI5, stronger effect = lower value 1.02 | S. cerevisiae deletion strains, locus YOR106W, strain vam3, stronger effect = lower value 1.03 | S. cerevisiae deletion strains, locus YOR136W, strain idh2, stronger effect = lower value 1 | S. cerevisiae deletion strains, locus YOR144C, strain elg1, stronger effect = lower value 0.983 | S. cerevisiae deletion strains, locus YOR184W, strain ser1, stronger effect = lower value 0.995 | S. cerevisiae deletion strains, locus YOR231W, strain MKK1, stronger effect = lower value 0.987 | S. cerevisiae deletion strains, locus YOR265W, strain rbl2, stronger effect = lower value 1 | S. cerevisiae deletion strains, locus YOR270C, strain vph1, stronger effect = lower value 1.07 | S. cerevisiae deletion strains, locus YOR290C, strain snf2, stronger effect = lower value 0.971 | S. cerevisiae deletion strains, locus YOR316C, strain cot1, stronger effect = lower value 0.979 | S. cerevisiae deletion strains, locus YPL051W, strain arl3, stronger effect = lower value 1.02 | S. cerevisiae deletion strains, locus YPL078C, strain atp4, stronger effect = lower value 1.01 | S. cerevisiae deletion strains, locus YPL106C, strain sse1, stronger effect = lower value 1 | S. cerevisiae deletion strains, locus YPL240C, strain hsp82, stronger effect = lower value 1 | S. cerevisiae deletion strains, locus YPL256C, strain CLN2, stronger effect = lower value 0.984 | S. cerevisiae deletion strains, locus YPR119W, strain clb2, stronger effect = lower value 0.983 | S. cerevisiae deletion strains, locus YPR141C, strain kar3, stronger effect = lower value 0.972 | S. cerevisiae deletion strains, locus YPR163C, strain tif3, stronger effect = lower value 0.992 | S. cerevisiae deletion strains, locus YPR167C, strain met16, stronger effect = lower value 0.975 | S. cerevisiae deletion strains, strain wtn01, stronger effect = lower value 1.05 | S. cerevisiae strains, strain wild type, stronger effect = lower value 0.985

— PubChem BioAssay AID1159580 (chemical genetic matrix, 2015)
